HER2 expr 66K – inhibitors of Her2 protein expression, primary screen, SKBR-3 cells, AlphaScreen, 66K library | HER2 level % of control, % at 10 µM | 0.69% of 65,000 active | Receptor tyrosine-protein kinase erbB-2 (Homo sapiens), P04626 | SKBR-3 HER2 protein level, 18-24 h; hits give low values;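 active = HER2 level under 5% of the carrier-only control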;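 note: 100% = DMSO carrier and 0% = 500 nM PU-H71 HSP90 inhibitor; lower value means stronger loss of Her2 protein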
BAP1 inh – inhibitors of BAP1 deubiquitinase, primary screen, biochemical, Ub-AMC fluorescence, kinetic | recombinant BAP1, Ub-AMC hydrolysis fluorescence kinetic; hits give low values | AID 436, 2006 | Ubiquitin carboxyl-terminal hydrolase BAP1 (Homo sapiens), Q92560 | 0.48% of 72,000 active | calls only at 20 µM;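 active = activity remaining at or below 50% of control, provided the compound also passes the data quality filters; inactive = the rest, including low values that fail the filters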;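 note: 100% = DMSO wells rate and 0% = substrate alone blank rate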
TNAP act mid DEA – human TNAP enzyme activators, primary screen, biochemical, luminescent, intermediate phosphate acceptor level. activation factor at 20 µM. purified TNAP, CDP-star luminescence, 100 mM DEA, 30 min; hits give high values; scale: 0 levamisole-inhibited, 1 vehicle-only enzyme. Alkaline phosphatase, tissue-nonspecific isozyme (Homo sapiens), P05186. AID 813, 2007. 64,000 tested, under 10 active;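 active = activation factor of at least 2 at 20 µM, relative to controls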
SK-BR-3 tox 24h – SK-BR-3 proliferation inhibitors, primary screen, cell-based, human, 24 h; SK-BR-3 viability, CellTiter-Glo ATP luminescence; hits give low values; viability, % at 10 µM; 0.47% of 41,000 active;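 active = viability at or below the median of all test compounds minus 3 SD, in both replicates if run twice, cut at about 45% in these data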;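 note: 100% = median untreated cell wells and 0% = median positive control drug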
Ec RNAP inh – E. coli RNAP inhibitors, biochemical. DNA-directed RNA polymerase subunit beta (Escherichia coli (strain K12)), P0A8V2. E. coli RNA polymerase, fluorescence transcription assay. inhibition, %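 (tested at 10 µM)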. 0.2% of 62,000 active; in the data active = inhibition above about 20%;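 note: 0% = enzyme without compound and 100% = no enzyme blank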
* marks the source's active call; other numbers are inactive results; i = inactive; / = no result shown; + = active, no number. An excerpt weighted towards active compounds, which were near 1.4% of everything screened.

SMILES	HER2 expr 66K	BAP1 inh	TNAP act mid DEA	SK-BR-3 tox 24h	Ec RNAP inh
CC(C)N(Cc1nc(-c2ccc(Cl)cc2)no1)C(=O)CN(C)S(=O)(=O)c1ccc(Cl)cc1	49	i	0.8	84	21*
C(=N/n1c2ccccc2c2ccccc21)/c1ccco1	1.7*	i	0.8	/	16
COC(=O)C1=C(C)Nc2ncnn2C1c1ccc(OC)cc1 (configuration not stated)	/	i	/	/	/
Cc1cc(C)c2cc(CN(Cc3ccco3)C(=O)NCc3ccccc3)c(=O)[nH]c2c1	67	i	1	37*	-5
CCCCn1c2nc3ccccc3nc2c2c(=N)oc(C)nc21	79	/	0.9	92	-10
COc1ccc(C=Nc2ccco2)cc1	/	i	/	/	/
CCOc1ccc(-n2c3nc4ccccc4nc3c3c(=O)n(Cc4ccco4)cnc32)cc1	125	i	0.8	122	22*
CCCS(=O)(=O)N1CCC(C(=O)N2CCC(Cc3ccccc3)CC2)CC1	-27*	i	1	/	0
CCOc1ccccc1NC(=O)Cn1nnc(-c2ccc(OCC)c(OCC)c2)n1	-20*	i	0.9	97	9
Cc1nnc(SCc2nc3ccccc3s2)n1-c1ccccc1	81	i	0.9	/	11
COC(=O)c1c(C)oc2cc(Br)c(OCc3cccc(Cl)c3)cc12	/	i	/	/	/
COCCOC(=O)C1=C(C)NC2=C(C(=O)CC(c3ccc(Cl)cc3)C2)C1c1ccc(N(C)C)cc1 (configuration not stated)	/	i	/	/	/
COc1ccc(OCCn2c(NC(=O)c3ccco3)nc3ccccc32)cc1	59	i	1	89	-9
COC1=Cc2c(ccc3ccc(=O)oc23)OC1(C)C	189	/	0.9	99	6
COc1ccccc1OCc1ccc(C(=O)NC(C)(C)C)o1	74	i	0.9	75	0
COc1cc(NS(=O)(=O)c2ccc(C)cc2)c2ncccc2c1	-5.2*	i	1.1	77	4
CCN1CSC(=S)N(Cc2ccc(OC)cc2)C1	-12*	i	/	/	/
CCC(=O)N1c2ccc(S(=O)(=O)CCC(=O)N3CCn4c3nc3ccccc34)cc2CC1C (configuration not stated)	-15*	i	0.9	/	4
Cc1cc(Cl)ccc1OCC(O)CN1CCCCC1C (configuration not stated)	/	i	/	/	/
CCC(C)[C@@H](NC(=O)OC(C)(C)C)c1nnc(S(=O)(=O)Cc2cccc(C)c2)o1 (some centres not stated)	-17*	i	1	21*	7
CCc1ccc(N2CSC3=C(C#N)C(c4cccs4)CC(=O)N3C2)cc1 (configuration not stated)	80	i	1	89	14
Cc1cccc2cc(C#N)c(NCCNS(=O)(=O)c3ccc4c(c3)OCCO4)nc12	105	i	1	30*	-12
COc1ccc(C(=O)Nc2cccc(C(=O)Nc3cccc4ccccc34)c2)cc1[N+](=O)[O-]	/	i	/	/	/
Cc1noc(C)c1CSCC(=O)OCC(=O)NC1CCCCC1	98	/	1	32*	2
CCOc1ccc2nc(Nc3nc(C)c(C)c(=O)[nH]3)nc(C)c2c1	/	i	/	/	/
SMILES	HER2 expr 66K	BAP1 inh	TNAP act mid DEA	SK-BR-3 tox 24h	Ec RNAP inh
CCOc1ccc(NC(=NS(=O)(=O)c2ccc(C)cc2)c2ccccc2)cc1	/	i	/	/	/
O=C(CCCNS(=O)(=O)c1cccc2nsnc12)NC1CCCCC1	81	i	0.9	82	26*
COc1ccc(OC)c(NC(=O)CN(c2ccc(OC)c(Cl)c2)S(C)(=O)=O)c1	95	i	0.9	36*	7
Cc1cc(C)cc(CC2C(=O)N(c3ccc(I)cc3)C(=O)C2C)c1 (configuration not stated)	/	i	/	/	/
Cc1ccc2nsnc2c1S(=O)(=O)N1CCN(C(=O)C2CCCO2)CC1 (configuration not stated)	140	i	1	37*	8
COC(=O)c1ccc(S(=O)(=O)N(Cc2cc3cc4c(cc3[nH]c2=O)OCO4)C2CCCCC2)cc1	70	+	0.9	104	0
CC(C)N(Cc1nc(-c2ccccc2)no1)C(=O)c1ccc(Cl)cc1	89	i	0.9	/	0
CS(=O)(=O)c1nc(-c2ccccc2)cc(C(F)(F)F)n1	-24*	/	0.9	28*	-1

Screening results from PubChem BioAssay.
